The text below walks through data of the OligoGym collection.
Note: reference of the scale not given here.

In one assay the target is C14orf109. The experiment in a line: pooled miR-30 sensor sort-seq; sequence = guide strand. Conditions: shRNA.
With ATGCTCTGTGCAATGGTCCCGA, the sensor-assay potency score (higher = more potent) is -0.872.

Regarding TAACTGCCAAGCATATAGGGAT, the sensor-assay potency score (higher = more potent) was -0.363.

ATAGGAACAAAAACATCTGTAA registered a sensor-assay potency score (higher = more potent) of -0.255.

With TTAAAGAGTCACTCAGCTCTGA, the sensor-assay potency score (higher = more potent) stood at 0.487.

With AAACATAGTAAAATGCTGCTGC, the sensor-assay potency score (higher = more potent) stood at 0.701.

Regarding AAAATAACTGTCCACACCCAAA, the sensor-assay potency score (higher = more potent) is -1.6.

Consider TTCAAGGAGTGTGTCCATGTGG, for which the sensor-assay potency score (higher = more potent) is -0.159.

In turn, TTCATCATTCTCCATGCTCTGT returned a sensor-assay potency score (higher = more potent) of -0.667.

Sequence AAAAATAACTGTCCACACCCAA returned a sensor-assay potency score (higher = more potent) of -0.714.

In the case of ATAACTGCCAAGCATATAGGGA, the sensor-assay potency score (higher = more potent) is -0.701.

As to TTGCAAATAACTGCCAAGCATA, the sensor-assay potency score (higher = more potent) was -1.38.

TACAATCCCACTCCAATCCATC registered a sensor-assay potency score (higher = more potent) of -0.538.

The target in a further assay is C14orf149. Described as above. Particulars: shRNA.
For TAAACTGAGCTTTCACTGCCTC, the sensor-assay potency score (higher = more potent) is -0.0059.

Sequence TCTATTATAAAGCTTGCTGTAC returned a sensor-assay potency score (higher = more potent) of -0.349.

With TTAAAATCACCACATTTCGCTT, the sensor-assay potency score (higher = more potent) is -0.838.

In turn, TCATCTTCTATTATAAAGCTTG yielded a sensor-assay potency score (higher = more potent) of -0.499.

Take TCTTCTATTATAAAGCTTGCTG: the sensor-assay potency score (higher = more potent) is -0.472.

Take TAAAATCACCACATTTCGCTTC: the sensor-assay potency score (higher = more potent) came to 0.352.

Consider TAATTTAGAGAAAACAGTCCTT, for which the sensor-assay potency score (higher = more potent) came out at 0.523.

TTCTATTATAAAGCTTGCTGTA gave a sensor-assay potency score (higher = more potent) of -1.15.

Consider ATGTCCAGGAACATCCACCATG, for which the sensor-assay potency score (higher = more potent) is -1.62.
